# Screening results: PubChem BioAssay, National Center for Advancing Translational Sciences (NCATS)
# FMDV inh: foot and mouth disease virus antiviral activity. AID 1159524. FMDV antiviral cell-based qHTS. 410,000 tested, 1.2% active. Potency, µM (titrated, usually from 57.9 µM), for inactives: top-dose activity change, negative = inhibition, most hits filed as inhibitors; calls by dose curve; tested in HEK293T cells; note: read-out not given here; nearly all actives have a fitted effect of over 45% in size
# Vaccinia mCherry: inhibitors of vaccinia virus infection (mCherry reporter signal); Vaccinia virus mCherry reporter infection, fluorescence; Potency, µM (highest dose often 36.5 µM), without a hit: top-dose activity change, negative = inhibition, hits mostly inhibitors; 310,000 tested, 0.63% active; calls by dose curve; tested in A549 cells; note: nearly all actives have a fitted effect of over 35% in size
# Vaccinia Venus: vaccinia inhibition (Venus reporter) | Vaccinia virus Venus reporter expression, fluorescence | Potency, µM (titrated, usually from 36.5 µM), for the others: at the top dose activity change, negative = inhibition, usual class: inhibitors | 330,000 tested, 0.46% active | AID 720580; calls by dose curve; tested in A549 cells; note: nearly all actives have a fitted effect of over 30% in size
# Marburg entry inh: inhibitors of Marburg virus binding or cell entry | Marburg virus pseudotyped entry inhibition, cell reporter | Potency, µM (doses to about 37.8 µM), for inactives: top-dose activity change, negative = inhibition, usual class: inhibitors | 300,000 tested, 1.8% active | AID 540276; calls by dose curve; tested in HEK293 cells
# Lassa entry inh: inhibitors of Lassa virus binding or cell entry; Lassa virus pseudotype entry inhibition, cell reporter; 300,000 tested, 1.2% active; Potency, µM (top dose mostly 37.9 µM), without a hit: at the top dose activity change, negative = inhibition, most hits filed as inhibitors; AID 540256; calls by dose curve; tested in HEK293 cells; note: nearly all actives have a fitted effect of over 50% in size
# Numbers without * were called inactive; i = inactive; ? = inconclusive; . = no result shown; ! = not active in a repeat; [ ] = dose if it differs, or a comment. The list is not random: actives were taken first. Their share in the collection is about 3.2%. % is set by controls: 0 for no effect and ±100 for the full control effect; potency is the fitted concentration of half-maximal effect.
SMILES,FMDV inh,Vaccinia mCherry,Vaccinia Venus,Marburg entry inh,Lassa entry inh
COc1ccc(N2CCN(CC(O)COC(c3ccc(F)cc3)c3ccc(F)cc3)CC2)cc1 (configuration not stated),-19%,.,.,.,.
CCOC(=O)C1=C2C=C(OC)C=CC2OC1CN(CC)CC (configuration not stated),.,.,.,-17%[46.1 µM],.
CC(=O)N1CCCc2cc(S(=O)(=O)N3CCCC(C(=O)Nc4ccc(C)c(F)c4)C3)ccc21 (configuration not stated),?,-11%,-16%,.,-25%[46.1 µM]
COc1ccc2nc(NC(=O)c3nc(S(=O)(=O)Cc4ccccc4)ncc3Cl)sc2c1,25µM*,-20%,-15%,?,?
Cc1ccc(OCC(=O)Nc2cccc(C(=O)OCc3cc(=O)n4c(C)csc4n3)c2)cc1,-19%,-13%,-13%,.,?
CCCCN(C(=O)Cc1cccc(F)c1)c1c(N)n(CCC)c(=O)[nH]c1=O,-4%,i,-3%,?,13%[46.1 µM]
Cc1ccc(F)cc1NC(=O)COC(=O)c1ccc(S(C)(=O)=O)c([N+](=O)[O-])c1,.,-16%,-18%,.,.
COc1ccc(CCNC(=O)C(=O)NCC(c2cccs2)S(=O)(=O)c2ccccc2)cc1 (configuration not stated),28µM*,?,?,.,-3%[46.1 µM]
Nc1c(C(=O)c2ccccc2)sc2nsc(SCCN3CCCC3)c12,-16%,-52%,?,?,6.3µM*
CN(c1ccccc1)c1ccc(/C=C/[N+](=O)[O-])cc1,16µM*,-19%,-27%,?,?
O=[N+]([O-])c1cc(CN2CCCC2)c2cccnc2c1O,-1%,-16%,-8%,-9%,-1%
COc1ccc(CNC(=O)CN2C(=O)NC(Cc3ccccc3)(c3ccccc3)C2=O)cc1OC (configuration not stated),-6%,.,.,.,.
Cc1cc(C)n(-c2ccc(C(=O)Nc3cccc(S(=O)(=O)N(C)C)c3)cc2)n1,22µM*,-17%,-26%,?,?
CC(C)N1C(=O)S/C(=C/c2ccc(Sc3nc4ccccc4[nH]3)o2)C1=O,11µM*,?,?,?,?
CC[C@@H](C(=O)[C@@H](C)[C@@H](O)[C@H](C)CCc1ccc(C)c(O)c1C(=O)O)[C@H]1O[C@](CC)([C@H]2CC[C@](O)(CC)[C@H](C)O2)C[C@@H]1C,28µM*,?,10µM*,.,.
CC(C)(C)c1ccc(C(=O)N2CCC(C(=O)NC3CCCCCC3)CC2)cc1,30%,?,-19%,?,-16%[46.1 µM]
CC(C)Cc1cc(C(=O)NCC2Cc3cc(F)cc(-c4ccccn4)c3O2)no1 (configuration not stated),6%,-5%,0%,.,.
COc1ccc(NC(=O)C(CC(C)C)NC(=O)C2CCCCC2)c(OC)c1 (configuration not stated),316µM*!,-1%,-8%,-9%[46.1 µM],-9%[46.1 µM]
COc1ccccc1N(C)S(=O)(=O)c1ccc(C(=O)NC2CCCCC2)cc1,?,-5%,-5%,-13%,10µM*
Cc1ccc(CN2C[C@H](Sc3ccccn3)C[C@H]2C(=O)Nc2ccc3sc(C)nc3c2)c(C)c1,6%,-13%,-14%,.,.
CC(C)CC(=O)NC(c1cccs1)c1ccc2cccnc2c1O (configuration not stated),8%,6.3µM*,?,10µM*,?
O=C(Nc1ccc([N+](=O)[O-])cc1Cl)c1cc(Cl)ccc1O,6.3µM*!,?,?,1.1µM*,1.3µM*
Cc1ccnc2ccc(N)cc12,.,-15%,-7%,.,.
Nc1nccc(-c2cc(-c3ccc(Cl)cc3Cl)no2)n1,23%,-19%,-25%,14µM*,?
O=S1(=O)CCC(NC(=S)SCCOc2ccccc2)C1 (configuration not stated),14µM*,.,.,.,.
SMILES,FMDV inh,Vaccinia mCherry,Vaccinia Venus,Marburg entry inh,Lassa entry inh
COc1cccc(CNC(=O)C2CCN(c3ncnc4c3nc3n4CCCCC3)CC2)c1,-10%,-13%,-12%,.,?
Cc1ccc(NC(=O)N(Cc2ccc3c(c2)OCO3)C2CCN(Cc3ccccc3)CC2)cc1Cl,-15%,?,?,.,11µM*
COc1ccc(CCNc2ncnc3cc(OC)c(OC)cc23)cc1OC,20µM*,i,-21%,?,?
Cc1cc(Cl)ccc1OCC(=O)NCC(c1cccs1)N1CCOCC1 (configuration not stated),32µM*,-13%,-25%,?,?
Cc1ccc2nc(-c3ccncc3)cc(-c3ccccc3)c2c1,0%,.,.,13µM*,-1%
CC(C)COC(=O)N(C)c1ccc(C(O)(C(F)(F)F)C(F)(F)F)cc1,?,.,?,5%,3.5µM*
C#C[C@]1(O)CC[C@H]2[C@@H]3CCC4=Cc5nc6nc7ccccc7n6cc5C[C@]4(C)[C@H]3CC[C@@]21C,14µM*,i,-6%,.,.
CC(=O)Nc1ccc(C#Cc2ccc(NC(C)=O)cc2)cc1,.,-16%,-6%,4.6µM*,7.3µM*
COc1ccc(S(=O)(=O)N2CCc3ccccc32)cc1C(=O)OCc1c(C)noc1C,-13%,-7%,-21%,3.5µM*,18µM*
CCN1C(=O)[C@@H]2[C@H]3[C@H](O)[C@H](O)CC(=NO[C@@H](C)c4cc(-c5c(C)cc(C)cc5C)no4)[C@@H]3CC[C@H]2C1=O,.,.,.,-13%[14.2 µM],.
O=C(CN1C(=O)c2ccccc2S1(=O)=O)Nc1cccc(S(=O)(=O)N2CCCCC2)c1,-3%,i,-13%,-13%,15%
O=C(c1ccc(OC2CCN(CCc3ccccc3)CC2)cc1)N1CCCC1,16%,i,-14%,?,-24%
c1ncc(CCCC2CCNCC2)[nH]1,-8%,.,.,.,.
CCOC(=O)N1CCN(C(=O)CN(Cc2ccc(Cl)cc2)S(=O)(=O)c2ccc(C)cc2)CC1,?,.,.,-23%,8.2µM*
O=C([C@@H]1CC1(c1ccccc1)c1ccccc1)N1CCOCC1,.,.,.,-6%,.
COc1ccc(S(=O)(=O)N(Cc2nc(-c3ccc(Cl)cc3)no2)C2CCCCC2)cc1,8%,-10%,-14%,0%[46.1 µM],-27%[46.1 µM]
CCCC(=O)NC(c1cccs1)c1cc(Cl)c2cccnc2c1O (configuration not stated),-21%,-20%,9%,3.5µM*,?
O=C(NCc1cccc(C(F)(F)F)c1)c1csc([C@@H]2O[C@H](CO)[C@H](O)[C@H](O)[C@H]2O)n1,-23%,33%,15%,.,.
C=C1C=C(C(F)F)n2ncc(C(=O)N3CCN(c4ccccn4)CC3)c2N1,.,4%,-16%,.,.
N#Cc1c[nH]n2c(NC3CCCC3)c(-c3ccc(Cl)cc3)nc12,-11%,-19%,-14%,1.4µM*,-27%[46.1 µM]
O=C(CCc1ccccc1)NCc1ccc(F)cc1,25%,i,-12%,-1%[46.1 µM],1%[46.1 µM]
O=C(CSc1cnc2ccccc2n1)c1ccc(F)cc1,18%,.,.,?,5.8µM*
CC1C(=O)N(Cc2cn(Cc3ccco3)nn2)CCS(=O)(=O)N1Cc1ccc(-c2ccc(Cl)cc2)cc1 (configuration not stated),?,-2%,-28%,.,.
COC1=C[C@H](C(=O)NC2CCN(Cc3ccccc3)CC2)[C@@]2(C)Cc3ccccc3[C@@H]2CC1=O,.,.,.,-18%[14.2 µM],.
